High-throughput results: PubChem, several laboratories
ABCB6 inh MLPCN: human ABCB6 transporter inhibition | Q9NP58 | K562-ABCB6 porphyrin accumulation, flow cytometry, 1 h; hits give low values | fluorescence ratio to DMSO, % at 10 µM | actives 0.19% (n = 360,000) | AID 602162;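 active means fluorescence ratio to DMSO below 75%, the collection mean minus 3 SD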;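 further: signal is porphyrin accumulated inside mitochondria; lower ratio means ABCB6 inhibition with less porphyrin fluorescence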
Target sequence (Q9NP58 whole entry, looked up): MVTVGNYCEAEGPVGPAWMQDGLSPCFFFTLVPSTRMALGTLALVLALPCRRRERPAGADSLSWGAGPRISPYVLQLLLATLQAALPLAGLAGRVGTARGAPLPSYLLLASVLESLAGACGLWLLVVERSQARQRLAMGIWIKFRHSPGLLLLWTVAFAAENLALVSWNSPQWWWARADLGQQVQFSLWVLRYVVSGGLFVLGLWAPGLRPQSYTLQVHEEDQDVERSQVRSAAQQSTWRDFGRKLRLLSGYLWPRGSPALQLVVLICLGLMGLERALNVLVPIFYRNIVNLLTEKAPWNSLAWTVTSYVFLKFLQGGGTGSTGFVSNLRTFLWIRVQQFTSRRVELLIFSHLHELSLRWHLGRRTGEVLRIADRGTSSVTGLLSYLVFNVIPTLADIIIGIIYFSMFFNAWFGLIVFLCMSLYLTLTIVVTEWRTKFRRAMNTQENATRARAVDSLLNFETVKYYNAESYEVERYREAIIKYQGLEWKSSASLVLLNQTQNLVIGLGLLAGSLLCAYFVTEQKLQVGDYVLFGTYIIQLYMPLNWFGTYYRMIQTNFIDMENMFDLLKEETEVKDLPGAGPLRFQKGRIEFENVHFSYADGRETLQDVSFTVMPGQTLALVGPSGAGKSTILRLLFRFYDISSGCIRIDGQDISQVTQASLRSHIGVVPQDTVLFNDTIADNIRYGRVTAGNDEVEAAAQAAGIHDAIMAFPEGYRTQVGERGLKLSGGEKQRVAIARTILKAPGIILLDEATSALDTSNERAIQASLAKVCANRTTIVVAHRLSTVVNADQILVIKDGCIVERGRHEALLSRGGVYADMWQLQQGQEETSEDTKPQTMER
CRFR2-BP antag: CRF-BP/CRF-R2 complex antagonism. HEK293 CRF-R2/CRF-BP, CRF-induced calcium fluorescence. inhibition, % at 11.8 µM. actives 0.59% (n = 350,000). AID 588475;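 active means inhibition of the ligand-induced calcium signal above about 50% at the single tested concentration, limit read from the data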
MEKK2 WT-MEK5: raises or lowers MEK5 binding to wildtype human MEKK2 PB1 domain; binding response (% of control), % at 10 µM; Q9Y2U5; AID 1531; actives 1.1% (n = 290,000); bead flow cytometry, Alexa488-MEK5 binding to MEKK2 WT; actives lie on both sides; in the data active means binding response below about 67% or above about 130%
MEKK3 PB1 HTS: raises or lowers MEK5 binding to the human MEKK3 PB1 domain; Q99759; bead-based flow cytometry, Alexa488-MEK5 binding to MEKK3; actives lie on both sides; 0 = blocked by unlabeled MEK5, 100 = vehicle; binding response (% of control), % at 10 µM; actives 1.4% (n = 290,000); AID 1529;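 active means binding response more than 3 SD above or below the average of its plate-row segment, actives on both sides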;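 further: Alexa488 bead fluorescence after subtracting the streptavidin-only scavenger bead signal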
CRFBP-R2 agonist: agonists of human CRF-binding protein/CRF-R2 receptor complex; HEK293 CRF-R2/CRF-BP, calcium dye fluorescence (FLIPR); percent of saturating CRF peptide response; activation, % at 13.2 µM; actives 0.46% (n = 350,000); AID 588473;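 active means activation of at least 50%, plus an integration ratio under a set limit after plate pattern correction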
MEKK2 mut-MEK5: signal of MEK5 binding to mutant human MEKK2 PB1 domain | bead flow cytometry, Alexa488-MEK5 binding to MEKK2 mutant | percent response, % at 10 µM | actives 0.35% (n = 290,000) | AID 1530; in the data active means percent response above about 24%, passing the limit was not always enough
MEKK2wt confirm: raises or lowers MEK5 binding to wildtype human MEKK2, retest | shares compounds with MEKK3 PB1 HTS | bead flow cytometry, Alexa488-MEK5 binding to MEKK2 WT; actives lie on both sides | binding response (% of control), % at 10 µM | actives 2.4% (n = 5,900) | AID 1892; in the data active means binding response below about 16% or above about 210%; inactive means in between
MEKK2mut-MEK5: signal of MEK5 binding to mutant human MEKK2, retest; shares compounds with MEKK3 PB1 HTS; bead flow cytometry, Alexa488-MEK5 binding to MEKK2 mutant; percent response, % at 10 µM; actives 2% (n = 5,900); in the data active means percent response mostly above about 71%, no sharp cut-off; inactive means mostly below about 38%;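 further: higher means compound restores mutant binding toward wildtype level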
MEKK3 confirm: confirmation of inhibitors of MEK5 binding to human MEKK3 | shares compounds with MEKK3 PB1 HTS | bead flow cytometry, Alexa488-MEK5 binding to MEKK3; hits give low values | binding response (% of control), % at 10 µM | actives 1.8% (n = 5,900);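 active means binding response below 72% of control, or above a set upper limit, though filed actives all read lower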
Hits are given with their value; - = inactive; . = no result shown; [ ] = another dose, or the depositor's remark. This is a sample that favours compounds with a hit; in the whole collection about 2.9% have one here.

SMILES	ABCB6 inh MLPCN	CRFR2-BP antag	MEKK2 WT-MEK5	MEKK3 PB1 HTS	CRFBP-R2 agonist	MEKK2 mut-MEK5	MEKK2wt confirm	MEKK2mut-MEK5	MEKK3 confirm
Cc1ccc(S(=O)(=O)NN)c(C)c1N1CCCC1=O	-	-	-	44[inhibitor]	-	-	-	-	-
CC(=O)N(Cc1cc2ccccc2[nH]c1=O)c1ccc(C)cc1	-	-	-	-	-	-	.	.	.
COc1ccc(NC(=O)C23CC4CC(C2)CC(c2ccc(C)cc2)(C4)C3)cc1	-	-	-	150	-	-	-	-	-
C=CCOc1c(Br)cc(/C=C2/C(=O)ON=C2C)cc1OC	-	-	-	-	-	-	.	.	.
O=C(O)c1ccc(CN2C(=O)CSC2=S)cc1	-	-	-	124	-	-	-	-	-
Cc1c(C(=O)NC2CCC(C)CC2)oc2ccccc12 (stereo not drawn)	-	-	-	-	-	-	.	.	.
Cc1ccc(S(=O)(=O)Nc2cccc3ncccc23)cc1	-	-	-	-	-	-	.	.	.
O=C(NCc1nc2ncc(Br)cc2[nH]1)c1ccccc1	-	-	0.0[inhibitor]	0.0[inhibitor]	-	-	-	-	-
CCOc1ccccc1NC(=O)CSc1ccc(-c2sc(C)nc2C)nn1	-	-	-	-	-	-	.	.	.
CCOC(=O)c1c(NC(=O)COC(=O)c2ccc([N+](=O)[O-])cc2)sc(C(=O)N(C)C)c1C	-	-	.	.	-	.	.	.	.
COc1ccccc1CNC(=O)CN1C(=O)NC2(CCOc3ccccc32)C1=O (stereo not drawn)	-	-	.	.	-	.	.	.	.
Cc1ccnc(NC(=O)c2ccc(S(=O)(=O)N3CCCCCC3)cc2)c1	-	-	.	.	-	.	.	.	.
CCc1cccc(NC(=O)COC(=O)c2c(C)nn(-c3ccccc3)c2C)c1	-	-	.	.	-	.	.	.	.
COc1ccc(C(=O)NC(=S)NNC(=O)[C@H]2C[C@@H]2c2ccccc2)cc1OC	-	-	-	-	-	-	.	.	.
CCC1(C)OC(=O)N(CCCn2ccnc2C)C1(C)O (stereo not drawn)	-	-	-	123.0	-	-	-	-	-
COc1ccc(C)cc1Nc1n[n+](-c2ccccc2)c(-c2ccc(SC)cc2)s1	-	-	-	-	-	29.0	-	-	-
CCN(CC)CCN1C(=O)/C(=C\c2ccc(Cl)c([N+](=O)[O-])c2)SC1=Nc1ccc(OC)cc1	-	-	197.0	-	-	36.0	-	-	-
CC(=O)c1c(C)[nH]c(C(=O)OCC(=O)Nc2ccc(Cl)c(S(=O)(=O)N(C)C)c2)c1C	-	-	43.0[inhibitor]	38.0[inhibitor]	-	-	-	-	-
CCc1nc2ccc(C(=O)N3CCCC(C(N)=O)C3)cn2c1N(C=O)CC (stereo not drawn)	-	.	.	.	.	.	.	.	.
COc1ccc(NC(=O)C2CCN(c3nc(C)cc(C)n3)CC2)cc1	-	-	2.0[inhibitor]	2.0[inhibitor]	-	-	-	-	-
CC(C)n1c(O)c(/C=C2\C=Nc3ccccc32)sc1=Nc1ccccc1	-	-	22.0[inhibitor]	13.0[inhibitor]	-	-	-	-	-
O=c1nc(/C=C/c2ccc(-c3ccc(F)cc3)o2)cc(C(F)(F)F)[nH]1	.	.	-	-	.	-	.	.	.
CCN(CC)c1ccc2cc(C(=O)Nc3ccccn3)c(=O)oc2c1	-	-	58[inhibitor]	-	263	-	-	-	-
CN(C)S(=O)(=O)c1ccc(C(=O)NC(=O)CSc2ccccc2)cc1	-	-	-	131.0	-	-	-	-	-
CCN(CC(=O)Nc1c(F)cccc1F)C(=O)/C=C/c1cn(Cc2ccccc2)nc1-c1cccnc1	-	-	-	-	-	-	.	.	.
SMILES	ABCB6 inh MLPCN	CRFR2-BP antag	MEKK2 WT-MEK5	MEKK3 PB1 HTS	CRFBP-R2 agonist	MEKK2 mut-MEK5	MEKK2wt confirm	MEKK2mut-MEK5	MEKK3 confirm
CC1CC2(C)Oc3ccccc3CC2C(C)C1CNCCCN(C)C (stereo not drawn)	-	-	139.0	-	-	-	-	-	-
COc1cc(/C=C(\NC(=O)c2ccccc2)C(=O)NCC(=O)O)c([N+](=O)[O-])cc1OC	-	-	-	132	-	-	-	-	-
CN(C)CCCN(C(=O)c1ccc(S(=O)(=O)N2CCOCC2)cc1)c1nc2ccc(F)cc2s1	-	-	-	-	-	-	.	.	.
Cc1oc2ccc(OCC(N)=O)cc2c1C(=O)OC(C)C	-	-	-	-	-	-	.	.	.
COc1cc(/C=N/NC(=O)CCc2c(C)n[nH]c2C)ccc1O	-	-	-	123.0	-	-	-	-	-
Cc1cccc(C)c1OCC(=O)N=Nc1c(O)[nH]c2ccc(Br)cc12	-	-	.	.	-	.	.	.	.
C[C@]12CCC3C(CC[C@H]4CCCC[C@]34C)C1CC[C@@]2(O)CNCCO (stereo partly drawn)	-	-	139.0	-	-	27.0	-	-	-
c1ccc(N2CCN(c3nc(NCc4ccco4)c4ccccc4n3)CC2)cc1	-	-	145	-	-	-	-	-	-
CCNc1ccc(C(=O)N/N=C/c2c(C)nn(-c3ccccc3)c2N2CCCC2)cc1[N+](=O)[O-]	-	-	-	138.0	-	-	-	-	-
O=C(COC(=O)CCN1C(=O)/C(=C\C=C\c2ccccc2)SC1=S)Nc1cc(F)ccc1F	-	-	58.0[inhibitor]	-	-	-	-	-	-
O=C(CCSCc1ccc(Cl)cc1)NC1CCCC1	-	-	-	151	-	-	-	-	-
CC(C)C[C@H](NC(=O)OC(C)(C)C)C(=O)N[C@@H](CO)[C@H](O)[C@@H]1C[C@@H]1C(=O)N1CCCC1	-	-	-	-	-	-	.	.	.
C/C(=N/NC(=O)c1ccncc1)c1ccc(NC(=O)c2ccc(Cl)cc2Cl)cc1	-	-	-	-	-	-	.	.	.
Cc1oc(-c2cccc(Cl)c2)nc1CN1CCC(C(=O)N2CCN(c3ccccc3F)CC2)CC1	-	-	140.0	-	-	-	-	-	-
O=C(NCCCn1ccnc1)/C(=C/c1ccco1)NC(=O)c1ccco1	-	-	-	66.0[inhibitor]	-	-	-	-	-
